An excerpt weighted towards active compounds, which were near 19% of everything screened.
KB-V1 cytotox: qHTS assay for MDR1-selective chemotherapeutics: Primary screen using the drug-selected MDR subline cells KB-V1; Potency, µM (doses to about 46.1 µM), usual class: cytotoxic; hit rate 3.4% among 400,000; KB-V1 MDR cells viability, CellTiter-Glo, 72 h; further: nearly all actives have a fitted effect of over 60% in size
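Cytotoxicity toward P-gp-expressing KB-V1 cells was determined as loss of CellTiter-Glo luminescence after 72 h at 37 degrees C. Compounds were tested in quantitative HTS format across a concentration range, with curves fitted to normalized data.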
DT40 TDP1 CPT: qHTS for Inhibitors of human tyrosyl-DNA phosphodiesterase 1 (TDP1): qHTS in cells in presence of CPT; hit rate 12% among 420,000; chicken DT40 Tdp1-/-;hTDP1 cells + 20 nM CPT, ATP luminescence, 48 h; Potency, µM (series often up to 46.2 µM), for inactives: at the highest dose activity change, negative = growth inhibition, most hits filed as inhibitors; further: nearly all actives have a fitted effect of over 55% in size
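Cell growth measured by CellTiter-Glo luminescence after a minimum 48 h, 37 C compound exposure with 20 nM CPT in Tdp1-knockout DT40 cells stably expressing hTDP1, seeded 400/well; qHTS titration format.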
HT1080-NT tox: qHTS for induction of synthetic lethality in tumor cells producing 2HG: qHTS for the HT-1080-NT fibrosarcoma cell line; HT-1080-NT fibrosarcoma viability, CellTiter-Glo ATP luminescence, 48 h; Potency, µM (top dose mostly 46.1 µM), for the others: at the top dose activity, negative = less viability, usual class: cytotoxic; hit rate 1.6% among 360,000; AID 686970, 2013;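 further: NT is the 2HG producing partner of a matched IDH1 knockdown line; 0% = DMSO-treated cells and -100% = media-only wells without cells; nearly all actives have a fitted effect of over 55% in size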
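Viability by CellTiter-Glo luminescence after 48 h compound exposure at 37C of HT-1080-NT cells (750/well, RPMI, 5% FBS). % activity scaled between DMSO wells and medium-only wells, then curve-fitted and categorized by curve class.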
KB-3-1 cytotox: qHTS assay for MDR1-selective chemotherapeutics: Primary screen using the parental adenocarcinoma cell KB-3-1; KB-3-1 viability, CellTiter-Glo ATP luminescence, 72 h; Potency, µM (titrated, usually from 46.1 µM), actives largely listed as cytotoxic; hit rate 1.4% among 400,000; further: nearly all actives have a fitted effect of over 60% in size
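Using CellTiter-Glo luminescence, growth of non-resistant KB-3-1 adenocarcinoma cells is assessed 72 h after pin-tool compound addition at 37 °C. Normalized responses across the concentration series yield fitted curves.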
TDP1 cell noCPT: qHTS for Inhibitors of human tyrosyl-DNA phosphodiesterase 1 (TDP1): qHTS in cells in absence of CPT; DT40 Tdp1-/- hTDP1 cells, no CPT, ATP luminescence, 48 h; Potency, µM (doses to about 46.2 µM), inactives show at the top dose activity change, negative = growth inhibition, actives largely listed as inhibitors; hit rate 15% among 420,000; AID 686978, 2013; further: nearly all actives have a fitted effect of over 55% in size
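Stably hTDP1-transfected Tdp1-null chicken DT40 cells were treated with library compounds minus camptothecin and grown for at least 48 hr at 37 °C, after which cellular ATP was quantified by luminescence.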
HT1080 IDH1KD tx: qHTS for induction of synthetic lethality in tumor cells producing 2HG: qHTS for the HT-1080-IDH1KD cell line; HT-1080 IDH1 knockdown viability, ATP luminescence, 48 h; Potency, µM (top dose mostly 46.1 µM), for the others: top-dose activity, negative = toxicity, actives largely listed as cytotoxic; hit rate 2% among 360,000; AID 686971, 2013;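 further: 0% = DMSO wells and -100% = cell-free medium wells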
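After a 2 h attachment period, IDH1KD HT-1080 cells took pin-transferred compound for 48 h at 37 °C; ATP-based luminescence after 10 min room-temperature reagent incubation reported viability.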
* hit, by the source's call; i = inactive; ? = inconclusive; nt = no result shown; [ ] = dose if it differs, or a comment. The call rests on the fitted dose curve; in most records, active means well fitted curve in the direction sought with a large enough effect; inconclusive means small, poorly fitted or top-dose-only effect, or another doubt; inactive means no such curve, though single readings can be large; an effect the other way counts as inactive or inconclusive. Unless noted, on the % scale 0 is the no-effect control and ±100 the full control effect; potency means the concentration at half of the fitted maximal effect.

SMILES	KB-V1 cytotox	DT40 TDP1 CPT	HT1080-NT tox	KB-3-1 cytotox	TDP1 cell noCPT	HT1080 IDH1KD tx
CCc1ccc(-c2cn3c(n2)sc2cc(C(=O)NC4CCCCCC4)ccc23)cc1	nt	12µM*	nt	nt	10µM*	nt
NC(=O)c1ccc(NC(=O)C2CC2)cc1	i	12%	14%	i	19%	10%
CCN(CC1COc2ccccc2O1)C(=O)CN1C(=O)NC(C)(c2ccc(C)cc2)C1=O (stereo unspecified)	?	?	7%	i	23µM*	-3%
Cc1ccc(C)c(S(=O)(=O)N2CCCCC2CCNC(=O)C(=O)NCc2ccncc2)c1 (stereo unspecified)	2.3µM*	?	9%	?	?	-3%
CCN(C(=O)c1cc(S(=O)(=O)N2CCc3ccccc32)cn1C)c1cccc(C)c1	nt	?	nt	nt	13µM*	nt
O=C(CN1CCCCC1)NCC1(c2ccccc2)CCCC1	i	-15%	4%	i	?	-2%
COc1ccc(C(=O)Nc2cccc(S(=O)(=O)N3CCCC3)c2)cc1S(=O)(=O)N1CCOCC1	i	?	4%	i	?	0%
Cc1ccc(Cn2c(C(=O)O)c(CNCc3ccc(C)o3)c3ccc(C)cc32)cc1	i	?	nt	i	?	nt
Cc1ccc(NCc2cccn2-c2nnc(N3CCC(C(=O)NCc4ccccc4C)CC3)s2)cc1	nt	?	nt	nt	16µM*	nt
CC(=O)C1(C)C(=O)N(c2ccc(C)cc2)C(=O)N1c1ccc(C)cc1 (stereo unspecified)	?	-20%	11%	i	-13%	19%
COCCN(Cc1ccc(C)cc1)C(=O)[C@H]1O[C@@H](n2ccc(=O)[nH]c2=O)[C@H](O)[C@@H]1O	i	-27%	26%	i	-5%	10%
N=C1S/C(=C\c2ccc(-c3cccc(Cl)c3)o2)C(=O)N1c1nccs1	?	3.3µM*	-20%	7.3µM*	2.6µM*	?
Nc1ccccc1SC1CC(=O)N(c2ccc3c(c2)OCCO3)C1=O (stereo unspecified)	i	-25%	5%	i	?	1%
COc1ccc(-n2c(-c3ccco3)nc3c(cnn3-c3ccc(C)cc3)c2=O)cc1	?	12µM*	3%	?	12µM*	1%
O=C(NCC1CCCN(Cc2cccc(OCCO)c2)C1)c1ccc(F)cc1 (stereo unspecified)	i	8%	14%	i	-2%	0%
N#Cc1cnn2c(-c3ccc(Cl)cc3Cl)ccnc12	16µM*	-14%	24%	i	?	1%
O=C(NCc1ccc(Cl)cc1)C(=O)Nc1cccc(Br)c1	i	-26%	nt	?	-21%	nt
Cc1ncc2c(c1CNC(=O)c1ccc3c(c1)OCO3)CCN(C(=O)c1cnsn1)C2	nt	6%[9.04 µM]	nt	nt	-2%	nt
CNc1ccc(Br)cc(C(=O)/C=C/c2ccc(Cl)cc2Cl)c1=O	?	4.6µM*	?	?	18µM*	21µM*
COc1cccc(-c2ccc3ncnc(NCc4cccc(C)c4)c3c2)c1	i	nt	nt	i	nt	nt
CC(=O)c1ccc(N2CCN(c3ccnc4cc(Cl)ccc34)CC2)cc1	i	?	0%	i	3.7µM*	-4%
CCOC(=O)c1sc2cccc(F)c2c1S(=O)(=O)NCc1ccccc1Cl	i	-27%	nt	i	-19%	nt

Bioassay records as filed in PubChem BioAssay.
